From PubChem BioAssay

Test: JC-1 mitochondrial signal, unstimulated HepG2 cells – cell-based, JC-1 fluorescence, 24 h, 100 nL compound, profiling panel (AID 1167); also: test concentration not given here
Settings: HepG2 mitochondrial potential, higher = more signal

| SMILES | z-score |
| --- | --- |
| COCCOC(=O)N1C(=O)[C@@]2(c3cc(C#Cc4ccc(OC)cc4)ccc31)[C@H](C(N)=O)[C@H]1C(=O)O[C@H](c3ccccc3)[C@H](c3ccccc3)N1[C@@H]2c1ccccc1OCCO | -1.79 |
| C=CCN1C(=O)[C@@]2(O[C@@H](CCO)[C@H]([Si](C)(C)c3ccc(OC)cc3)[C@H]2C)c2cc(NC(=O)c3ccc(OC)cc3)ccc21 | -1.69 |
| COC(=O)[C@@]1(Cc2ccc(F)cc2)[C@@H]2[C@@H](CC(=O)[C@H]2CC(=O)C(=O)N(C)C)CN1C(=O)c1ccccc1 | 1.65 |
| O=C1C2C=CC(C(O)c3ccc(F)cc3)N(Nc3ccccc3F)C2C(=O)N1c1ccccc1 (stereo not given) | -1.73 |
| C=CCN(Cc1ccccc1)C(=O)C(c1cccs1)N(CCOCCO)C(=O)/C=C\C(=O)O (stereo not given) | -0.138 |
| C=C(CCCC)/C(=C/C[C@@H](OC(C)=O)c1ccccc1OCCO)c1cnc2ccccc2c1 | 0.749 |
| COc1cc2c(cc1OC)CN(C(=O)[C@@H]1[C@H]3C(=O)O[C@H](c4ccccc4)[C@H](c4ccccc4)N3[C@H](c3ccc(O)cc3)[C@@]13C(=O)Nc1ccc(C#CC4(O)CCCCCC4)cc13)CC2 | -0.769 |
| COCCOC(=O)N1C(=O)[C@@]2(c3cc(C#Cc4ccc(OC)cc4)ccc31)[C@H](c1ccc(O)cc1)N1[C@H](c3ccccc3)[C@H](c3ccccc3)OC(=O)[C@H]1[C@@H]2C(=O)NC[C@H](O)c1ccccc1 | -1.99 |
| COCCOC(=O)N1C(=O)[C@@]2(c3cc(C#CC4=CCCCC4)ccc31)[C@H](C(=O)Nc1nc3ccccc3s1)[C@H]1C(=O)O[C@H](c3ccccc3)[C@H](c3ccccc3)N1[C@@H]2c1ccccc1OCCO | -2.7 |
| CN(C)C(=O)[C@]1(Cc2ccccc2CN=[N+]=[N-])N=C(c2ccc(OCCCO)cc2)O[C@@H]1c1ccccc1CN=[N+]=[N-] | 0.644 |
| COc1ccc([C@H]2OC[C@@H]3CC4(CC=CC4)C(=O)N32)cc1 | -0.301 |
| CCCC[C@@H]1C[C@H]1[C@@H](NC(=O)c1ccco1)c1ccc(C(=O)OC)cc1 | -2.68 |
| O=C1C[C@]2(c3ccc([N+](=O)[O-])cc3)C(=O)N(CCN3CCOCC3)c3cc(CO)ccc3[C@H]2N1C1CCCCC1 | 0.756 |
| O=C(O)[C@@]1(CCS(=O)(=O)c2ccccc2)COC(c2ccc(OCCCO)cc2)=N1 | -1.13 |
| COc1ccc(C(O)C2C=CC3C(=O)N(c4ccccc4)C(=O)C3N2Nc2ccccc2F)cc1OCc1ccccc1 (stereo not given) | -1.51 |
| CC(=O)NCCCC[C@@H]1NC(=O)[C@@H]2C[C@H](C(=O)NCCCCN(C)C)[C@H](c3cccc(OCCO)c3)N2C1=O | -0.085 |
| O=C1NC(=O)C2C1C=CC(C(O)C(c1ccccc1)c1ccccc1)N2Nc1ccc(Cl)cc1Cl (stereo not given) | -3.99 |
| COC(=O)C(CC#Cc1ccc2c(c1)[C@]1(C(=O)N2)[C@H](c2ccc(O)cc2)N2[C@H](c3ccccc3)[C@H](c3ccccc3)OC(=O)[C@H]2[C@@H]1C(=O)Nc1nc2ccccc2s1)C(=O)OC | -1.44 |
| C=CCOC(=O)[C@H]1[C@@H]2C(=O)O[C@@H](c3ccccc3)[C@@H](c3ccccc3)N2[C@@H](c2ccc(OCCOC(=O)[C@@H]3C[C@@H]4C(=O)N5CCC[C@H]5C(=O)N4[C@@H]3c3cccc(OCCO)c3)cc2)[C@]12C(=O)Nc1ccccc12 | -1.41 |
| COc1cc(CO)cc(I)c1O[C@H]1C=C(C(=O)NCCO)C[C@@H](N(CCN2CCOCC2)C(=O)C2CCOC2)[C@@H]1O (stereo not given in full) | 1.05 |
| C=CCOC(=O)[C@@H]1[C@H]2C(=O)O[C@H](c3ccccc3)[C@H](c3ccccc3)N2[C@H](c2ccc(OCCOC(=O)[C@@H]3C[C@@H]4C(=O)N[C@@H](Cc5ccccc5)C(=O)N4[C@@H]3c3ccc(O)cc3)cc2)[C@@]12C(=O)Nc1ccc(I)cc12 | -1.56 |
| C=CCNC(=O)[C@H]1[C@@H]2C(=O)O[C@@H](c3ccccc3)[C@@H](c3ccccc3)N2[C@@H](c2ccccc2OCCO)[C@]12C(=O)Nc1ccc(C#CC3=CCCCC3)cc12 | -1.84 |
| Cc1ccc(S[C@]2(C(=O)NCCN3CCOCC3)CC(=O)N(Cc3ccccc3Cl)[C@@H]2c2ccc(CO)cc2)cc1 | 0.482 |
| COC(=O)[C@@]1(Cc2ccc(OC)cc2)[C@H]2c3cc(C(=O)N4CCCC4)n(Cc4ccccc4)c3C[C@H]2CN1C(=O)c1ccccc1 | 2.44 |
| CC(C)C(=C=CC[C@@H](O)c1ccccc1OCCO)CCO | -1.03 |
